Data taken from PubChem BioAssay AID1159580 (chemical genetic matrix, 2015).
“And” between values parts separate entries of the source, which are not always exact repeats. Identical values can stand only once. In all, about 5,500 compounds went through this assay and about 2,000 (36%) were called active. Another 18% or so got no clear call; they are omitted. No stated cut-off is given here; in the data, active means normalized growth mostly below about 0.91 (no sharp cut-off); inconclusive means no clear call, values can overlap the other calls; inactive means mostly above about 0.92. The list shows a part of the results.

Experiment: chemical genetic growth profiling, strain panel (AID 1159580);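 further: tested at 20 µM; growth read once vehicle control cultures reached saturation at 30 °C; 1 = growth at the plate median or of vehicle wells; lower values mean less growth of the strain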
Details: S. cerevisiae deletion strains, growth OD

Measured: normalized growth

CCn1cc(C(=O)O)c(=O)c2cc(F)c(N3CCNC(C)C3)c(F)c21 (centres undefined)
inactive: locus YAL013W, strain DEP1, hits give low values 0.989 | locus YAL021C, strain ccr4, hits give low values 0.957 | locus YAL026C, strain drs2, hits give low values 0.974 | locus YAL030W, strain snc1, hits give low values 0.988 | locus YAL040C, strain CLN3, hits give low values 0.984 | locus YBL061C, strain skt5, hits give low values 0.962 | locus YBR009C, strain hhf1, hits give low values 1.01 | locus YBR021W, strain FUR4, hits give low values 0.982 | locus YBR023C, strain chs3, hits give low values 0.986 | locus YBR171W, strain sec66, hits give low values 0.975 | locus YBR229C, strain ROT2, hits give low values 1 | locus YBR231C, strain swc5, hits give low values 0.997 | locus YBR279W, strain paf1, hits give low values 0.975 | locus YCL011C, strain gbp2, hits give low values 0.971 | locus YCL016C, strain dcc1, hits give low values 0.958 | locus YCL029C, strain bik1, hits give low values 0.979 | locus YCL061C, strain MRC1 (second series), hits give low values 0.997 | locus YCL061C, strain MRC1, hits give low values 0.993 | locus YCL069W, strain vba3, hits give low values 0.975 | locus YCR088W, strain abp1, hits give low values 0.964 | locus YDL005C, strain med2, hits give low values 0.97 | locus YDL035C, strain GPR1, hits give low values 0.978 | locus YDL040C, strain nat1, hits give low values 0.981 | locus YDL074C, strain BRE1, hits give low values 1.02 | locus YDL101C, strain DUN1, hits give low values 0.995 | locus YDL134C, strain PPH21, hits give low values 0.985 | locus YDL185W, strain tfp1, hits give low values 0.963 | locus YDL192W, strain arf1, hits give low values 0.992 | locus YDR001C, strain nth1, hits give low values 0.974 | locus YDR069C, strain doa4, hits give low values 0.989 | locus YDR101C, strain arx1, hits give low values 0.988 | locus YDR137W, strain rgp1, hits give low values 0.949 | locus YDR150W, strain NUM1, hits give low values 0.996 | locus YDR159W, strain sac3, hits give low values 0.949 | locus YDR162C, strain NBP2, hits give low values 0.98 | locus YDR195W, strain ref2 0.997 | locus YDR297W, strain sur2, hits give low values 0.978 | locus YDR318W, strain mcm21, hits give low values 0.976 | locus YDR334W, strain swr1, hits give low values 0.975 | locus YDR335W, strain msn5, hits give low values 0.968 | locus YDR363W, strain ESC2, hits give low values 1.01 | locus YDR388W, hits give low values 0.995 | locus YDR392W, strain spt3, hits give low values 0.842 | locus YDR502C, strain sam2, hits give low values 0.986 | locus YEL003W, strain gim4, hits give low values 0.982 | locus YEL037C, strain rad23, hits give low values 0.974 | locus YEL061C, strain CIN8 (second series), hits give low values 0.975 | locus YEL061C, strain CIN8, hits give low values 1.01 | locus YER002W, strain NOP16, hits give low values 0.987 | locus YER015W, strain faa2, hits give low values 0.988 | locus YER016W, strain bim1, hits give low values 0.948 | locus YER110C, hits give low values 0.984 | locus YER111C, strain swi4, hits give low values 0.964 | locus YER155C, strain BEM2 (second series), hits give low values 0.945 | locus YER155C, strain BEM2, hits give low values 0.993 | locus YER167W, strain BCK2, hits give low values 0.971 | locus YFR010W, strain ubp6, hits give low values 1 | locus YGL078C, strain dbp3, hits give low values 0.988 | locus YGL086W, strain mad1, hits give low values 0.995 | locus YGL167C, strain pmr1, hits give low values 0.98 | locus YGL173C, strain kem1, hits give low values 0.993 | locus YGL227W, strain vid30, hits give low values 0.981 | locus YGL240W, strain doc1, hits give low values 1.01 | locus YGL248W, strain PDE1, hits give low values 1.01 | locus YGL253W, strain hxk2, hits give low values 0.98 | locus YGR078C, strain PAC10, hits give low values 1.04 and 1.02 | locus YGR135W, strain pre9, hits give low values 0.953 | locus YGR252W, strain gcn5, hits give low values 0.991 | locus YHR013C, strain ard1, hits give low values 0.984 | locus YHR027C, strain rpn1, hits give low values 1 | locus YHR030C, strain SLT2, hits give low values 0.988 and 1.03 | locus YHR079C, strain IRE1 (second series), hits give low values 0.985 | locus YHR079C, strain IRE1, hits give low values 1.06 | locus YHR094C, strain hxt1, hits give low values 0.993 | locus YHR129C, strain ARP1, hits give low values 0.991 | locus YHR142W, strain chs7, hits give low values 0.948 | locus YHR200W, strain rpn10, hits give low values 0.982 | locus YIL066C, strain RNR3, hits give low values 1.01 | locus YIL073C, strain SPO22, hits give low values 0.867 | locus YIL125W, strain kgd1, hits give low values 0.998 | locus YIR030C, strain dcg1, hits give low values 0.98 | locus YJL092W, strain hpr5, hits give low values 0.99 | locus YJL095W, strain BCK1 (second series), hits give low values 0.968 | locus YJL095W, strain BCK1, hits give low values 1.03 and 1.01 | locus YJL115W, strain asf1, hits give low values 0.967 | locus YJL129C, strain trk1, hits give low values 0.931 | locus YJL134W, strain LCB3, hits give low values 0.987 | locus YJL154C, strain vps35, hits give low values 0.967 | locus YJL164C, strain tpk1, hits give low values 0.975 | locus YJL166W, strain qcr8, hits give low values 0.998 | locus YJL168C, strain set2, hits give low values 0.999 | locus YJL187C, strain SWE1 (second series), hits give low values 1.02 | locus YJR043C, strain POL32, hits give low values 1.01 | locus YJR066W, strain TOR1, hits give low values 0.956
